Experimental data: ChEMBL document CHEMBL1961873, “Compounds: GSK PKIS; Assays: Nanosyn kinase panel” (2012)

Each molecule was assayed against T1, Aurora kinase C (Homo sapiens) (UniProt Q9UQB9). Conditions: at 1 µM.
T1 sequence (whole entry): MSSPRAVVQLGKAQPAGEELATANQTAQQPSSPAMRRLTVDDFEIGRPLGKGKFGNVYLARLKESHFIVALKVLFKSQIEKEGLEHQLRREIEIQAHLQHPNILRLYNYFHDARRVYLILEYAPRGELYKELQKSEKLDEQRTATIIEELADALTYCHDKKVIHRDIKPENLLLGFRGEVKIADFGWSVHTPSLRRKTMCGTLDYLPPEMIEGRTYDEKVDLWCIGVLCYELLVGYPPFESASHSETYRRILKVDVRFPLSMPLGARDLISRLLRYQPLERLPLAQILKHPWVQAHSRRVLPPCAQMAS

Row | SMILES | inhibition [%]
1 | c1ccc(COc2ccc(Nc3ncnc4ccc(-c5ccco5)cc34)cc2)cc1 | 6.4
2 | COc1ccc2[nH]c3c4[nH]c5ccc(OC)cc5c4c4c(c3c2c1)C(=O)NC4=O | 86.8
3 | CC1=C(C(=O)Nc2cc(Cl)c3[nH]ncc3c2)C(c2ccc(C(F)(F)F)cc2)CC(=O)N1 (stereo unspecified) | 7.15
4 | Cc1cccc(Nc2ncc(-c3ccccc3)o2)c1 | 11.2
5 | Clc1ccc(-c2nn3ncccc3c2-c2ccnc(Nc3ccccc3)n2)cc1 | 36.1
6 | Cc1ccc(O)cc1Nc1ccnc2cc(-c3ccccn3)ccc12 | 60.6
7 | FC(F)(F)c1cccc(-c2nn3ncccc3c2-c2ccnc(Nc3ccc4c(c3)OCCO4)n2)c1 | 19.9
8 | Nc1nc(-c2cccc(Cl)c2)c(-c2ccc3ncccc3n2)s1 | -2.15
9 | COc1ccc2c(-c3ccnc(Nc4cccc(OC(F)(F)F)c4)n3)cnn2n1 | 56.9
10 | CCN(CC)S(=O)(=O)c1ccc(OC)c(Nc2ncc(-c3ccccc3)o2)c1 | -4.34
11 | COc1ccc(-c2oc3ncnc(N)c3c2-c2ccc(NC(=O)Nc3cc(C(F)(F)F)ccc3F)cc2)cc1 | 76.2
12 | CS(=O)(=O)CCNCc1ccc(-c2ccc3ncnc(Nc4ccc(OCc5ccccc5)c(C(F)(F)F)c4)c3c2)o1 | 2.61
13 | NS(=O)(=O)c1ccc(Nc2ncc(-c3ccccc3)o2)cc1 | 54.5
14 | CN1CCC(n2cnc(-c3ccc(F)cc3)c2-c2ccnc(Nc3ccccc3)n2)CC1 | -2.98
15 | CCCN(CCS(C)(=O)=O)Cc1ccc(-c2ccc3ncnc(Nc4ccc(OCc5cccc(F)c5)c(Cl)c4)c3c2)o1 | 5.04
16 | CN(C)CCOc1ccc(-c2nc(-c3ccncc3)c(-c3ccc4c(c3)CC/C4=N\O)[nH]2)cc1 | -1.31
17 | CCn1c(-c2nonc2N)nc2c(C#CC(C)(C)O)ncc(OC3CCNCC3)c21 | 3.1

Row | SMILES | inhibition [%]
18 | COc1ccc(CNC(=O)c2ccc(-c3cc(-c4nnc(C)o4)ccc3C)cc2)cc1 | -5.63
19 | [O-][S+]1CCN(Cc2ccc(-c3ccc4ncnc(Nc5ccc(OCc6cccc(F)c6)c(Cl)c5)c4c3)o2)CC1 | 6.06
20 | Nc1ncc(-c2cccc(S(N)(=O)=O)c2)c2scc(-c3ccc(F)c(Cl)c3)c12 | 24.6
21 | Nc1nc(-c2ccc(F)cc2)c(-c2ccc3ncccc3n2)s1 | -0.03
22 | Cc1cccc2c1NC(=O)/C2=N\Nc1ccc(S(N)(=O)=O)cc1 | 12.1
23 | N#Cc1c(NC(=O)CN2CCOCC2)sc2c1CCCC2 | -1.84
24 | CNC(=O)c1cncc(/C=C/c2ccccc2Cl)c1 | -3.84
25 | c1ccc(-c2nc3n(c2-c2ccc4c(c2)OCO4)CCC3)nc1 | -3.23
26 | CCCN1CCC(c2ccc(Nc3nc(Nc4cc(F)ccc4C(N)=O)c4cc[nH]c4n3)c(OC)c2)CC1 | -4.81
27 | CNC(=O)c1cccc(C#Cc2cncnc2Nc2ccc(OCc3cccc(F)c3)c(Cl)c2)c1 | -5.97
28 | Fc1ccc(-c2cc(-c3c[nH]nc3-c3ccccn3)ccn2)cc1 | -4.87
29 | COc1ccc(-c2cc3c(N)ncnc3o2)cc1 | 16.7
30 | CC(C)(CO)CNC(=O)c1ccc2c(c1)/C(=N/Nc1ccc(S(N)(=O)=O)cc1)C(=O)N2 | 43
31 | COc1cccc(-c2c[nH]c3c(N/N=C/c4ccncc4)ncnc23)c1 | 90.2
32 | CCc1nn2ncccc2c1-c1ccnc(NC2CC2)n1 | 24.8
33 | NC(=O)c1sc(-n2cnc3ccc(C(F)(F)F)cc32)cc1OCc1ccccc1Br | -6.73

What follows are molecules tested against Serine/threonine-protein kinase 10 (Homo sapiens) (UniProt O94804). Conditions: at 0.1 µM.
Chain of Serine/threonine-protein kinase 10 (Homo sapiens) (O94804 whole entry, looked up): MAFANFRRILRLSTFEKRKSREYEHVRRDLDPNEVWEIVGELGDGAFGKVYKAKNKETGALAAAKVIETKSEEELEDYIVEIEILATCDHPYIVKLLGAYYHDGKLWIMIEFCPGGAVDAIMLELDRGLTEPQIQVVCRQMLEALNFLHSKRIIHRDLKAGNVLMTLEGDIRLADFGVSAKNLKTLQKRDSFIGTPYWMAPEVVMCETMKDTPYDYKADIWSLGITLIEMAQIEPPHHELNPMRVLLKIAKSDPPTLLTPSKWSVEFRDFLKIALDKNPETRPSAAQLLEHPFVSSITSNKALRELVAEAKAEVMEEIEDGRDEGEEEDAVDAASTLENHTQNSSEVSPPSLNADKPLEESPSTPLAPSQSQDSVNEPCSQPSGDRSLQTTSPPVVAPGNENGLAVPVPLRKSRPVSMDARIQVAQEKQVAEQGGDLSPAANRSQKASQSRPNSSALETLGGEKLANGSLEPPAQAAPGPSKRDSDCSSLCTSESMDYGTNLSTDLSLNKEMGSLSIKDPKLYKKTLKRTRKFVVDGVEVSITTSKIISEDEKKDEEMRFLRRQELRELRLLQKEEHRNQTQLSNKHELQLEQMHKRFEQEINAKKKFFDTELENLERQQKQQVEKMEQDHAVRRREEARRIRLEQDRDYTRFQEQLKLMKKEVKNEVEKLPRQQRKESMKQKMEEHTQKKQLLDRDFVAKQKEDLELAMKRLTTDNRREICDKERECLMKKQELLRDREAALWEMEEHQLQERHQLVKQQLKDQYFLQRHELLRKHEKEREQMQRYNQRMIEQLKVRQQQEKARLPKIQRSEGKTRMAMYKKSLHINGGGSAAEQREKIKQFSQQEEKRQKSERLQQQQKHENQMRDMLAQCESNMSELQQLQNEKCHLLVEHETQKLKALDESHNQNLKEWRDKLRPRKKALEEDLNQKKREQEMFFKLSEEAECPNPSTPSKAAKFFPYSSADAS

Row | SMILES | inhibition [%]
34 | c1ccc(COc2ccc(Nc3ncnc4ccc(-c5ccco5)cc34)cc2)cc1 | 3.53
35 | COc1ccc2[nH]c3c4[nH]c5ccc(OC)cc5c4c4c(c3c2c1)C(=O)NC4=O | 9.72
36 | CC1=C(C(=O)Nc2cc(Cl)c3[nH]ncc3c2)C(c2ccc(C(F)(F)F)cc2)CC(=O)N1 (stereo unspecified) | 6.25
37 | Cc1cccc(Nc2ncc(-c3ccccc3)o2)c1 | 3.16
38 | Clc1ccc(-c2nn3ncccc3c2-c2ccnc(Nc3ccccc3)n2)cc1 | 4.2
39 | Cc1ccc(O)cc1Nc1ccnc2cc(-c3ccccn3)ccc12 | 11.1
40 | FC(F)(F)c1cccc(-c2nn3ncccc3c2-c2ccnc(Nc3ccc4c(c3)OCCO4)n2)c1 | 3.84
41 | Nc1nc(-c2cccc(Cl)c2)c(-c2ccc3ncccc3n2)s1 | 8.2
42 | COc1ccc2c(-c3ccnc(Nc4cccc(OC(F)(F)F)c4)n3)cnn2n1 | 4.75
43 | CCN(CC)S(=O)(=O)c1ccc(OC)c(Nc2ncc(-c3ccccc3)o2)c1 | 2.55
44 | COc1ccc(-c2oc3ncnc(N)c3c2-c2ccc(NC(=O)Nc3cc(C(F)(F)F)ccc3F)cc2)cc1 | 49.5
45 | CS(=O)(=O)CCNCc1ccc(-c2ccc3ncnc(Nc4ccc(OCc5ccccc5)c(C(F)(F)F)c4)c3c2)o1 | 5.07
46 | NS(=O)(=O)c1ccc(Nc2ncc(-c3ccccc3)o2)cc1 | 5.53
47 | CN1CCC(n2cnc(-c3ccc(F)cc3)c2-c2ccnc(Nc3ccccc3)n2)CC1 | 2.62
48 | CCCN(CCS(C)(=O)=O)Cc1ccc(-c2ccc3ncnc(Nc4ccc(OCc5cccc(F)c5)c(Cl)c4)c3c2)o1 | 2.22
49 | CN(C)CCOc1ccc(-c2nc(-c3ccncc3)c(-c3ccc4c(c3)CC/C4=N\O)[nH]2)cc1 | 22.1
50 | CCn1c(-c2nonc2N)nc2c(C#CC(C)(C)O)ncc(OC3CCNCC3)c21 | 3.27

Row | SMILES | inhibition [%]
51 | COc1ccc(CNC(=O)c2ccc(-c3cc(-c4nnc(C)o4)ccc3C)cc2)cc1 | 13.2
52 | [O-][S+]1CCN(Cc2ccc(-c3ccc4ncnc(Nc5ccc(OCc6cccc(F)c6)c(Cl)c5)c4c3)o2)CC1 | 9.61
53 | Nc1ncc(-c2cccc(S(N)(=O)=O)c2)c2scc(-c3ccc(F)c(Cl)c3)c12 | 8.9
54 | Nc1nc(-c2ccc(F)cc2)c(-c2ccc3ncccc3n2)s1 | 5.75
55 | Cc1cccc2c1NC(=O)/C2=N\Nc1ccc(S(N)(=O)=O)cc1 | 3.27
56 | N#Cc1c(NC(=O)CN2CCOCC2)sc2c1CCCC2 | 5.94
57 | CNC(=O)c1cncc(/C=C/c2ccccc2Cl)c1 | 3.92
58 | c1ccc(-c2nc3n(c2-c2ccc4c(c2)OCO4)CCC3)nc1 | -0.05
59 | CCCN1CCC(c2ccc(Nc3nc(Nc4cc(F)ccc4C(N)=O)c4cc[nH]c4n3)c(OC)c2)CC1 | 7.74
60 | CNC(=O)c1cccc(C#Cc2cncnc2Nc2ccc(OCc3cccc(F)c3)c(Cl)c2)c1 | 0
61 | Fc1ccc(-c2cc(-c3c[nH]nc3-c3ccccn3)ccn2)cc1 | 6.15
62 | COc1ccc(-c2cc3c(N)ncnc3o2)cc1 | -1.35
63 | CC(C)(CO)CNC(=O)c1ccc2c(c1)/C(=N/Nc1ccc(S(N)(=O)=O)cc1)C(=O)N2 | -1.79
64 | COc1cccc(-c2c[nH]c3c(N/N=C/c4ccncc4)ncnc23)c1 | 8.9
65 | CCc1nn2ncccc2c1-c1ccnc(NC2CC2)n1 | 3.95
66 | NC(=O)c1sc(-n2cnc3ccc(C(F)(F)F)cc32)cc1OCc1ccccc1Br | 9.21
